Measurements as given in PubChem BioAssay (NCATS).
Records with an inconclusive call do not appear. Entries that show only a call come without a potency. A number with no mark means an inactive call. Activity calls are given as the source filed them. Calls come from the whole dose curve; as a rule, active = well fitted curve in the direction sought with a large enough effect; inconclusive = small, poorly fitted or top-dose-only effect, or another doubt; inactive = no such curve, though single readings can be large; an effect the other way counts as inactive or inconclusive.

Columns and labels:
[1] = molecular target: Aldehyde dehydrogenase, mitochondrial (Homo sapiens) (UniProt P05091); test: qHTS for Inhibitors of the Aldehyde Dehydrogenase Family (ALDH2) Primary screen (AID 2061308); note: nearly all actives have a fitted effect of over 55% in size
[2] = molecular target: Retinaldehyde dehydrogenase 3 (Homo sapiens) (UniProt P47895); test: qHTS for Inhibitors of the Aldehyde Dehydrogenase Family (ALDH1A3) Primary screen (AID 2061315)

Row | SMILES | Potency [1] | Potency [2] | activity change, negative = inhibition [1] | activity change, negative = inhibition [2]
1 | O=S(=O)(Nc1cnc2ccccc2c1)c1ccc(NCc2cccc(Cl)c2O)cc1 | inactive | inactive | – | –
2 | Cc1nc(NCc2ccc(-c3ccnc(C(F)(F)F)c3)cc2)c2ccccc2n1 | inactive | inactive | – | –
3 | CNc1oc(-c2ccccc2-c2ccccc2)nc1C#N | inactive | inactive | – | –
4 | COc1ccc(-c2nnc3n2N=C(c2c(OC)cccc2OC)CS3)cc1OC | inactive | inactive | – | –
5 | Cc1cc2c(s1)c1cnn(Cc3ccc(C(F)(F)F)cc3)c(=O)c1n2C | inactive | inactive | – | –
6 | O=[S+]([O-])(c1ccc2c(c1)OCCO2)N1CCN([S+](=O)([O-])c2ccc(F)cc2Cl)CC1 | inactive | inactive | – | –
7 | Cc1cnc(-c2ccccc2C2COC2)nc1NCC1CCN(c2cccnc2)CC1 | inactive | inactive | – | –
8 | O=[S+]([O-])(Nc1ccc(N2CCNCC2)cc1)c1ccc(NCc2cccc(Cl)c2O)cc1 | inactive | inactive | – | –
9 | Cc1ccc(S(=O)(=O)n2cc(C(=O)Nc3ccc(-c4ccccc4)cc3)c3ccccc32)cc1 | inactive | inactive | – | –
10 | NCCC(=O)Nc1cccc(-c2nn3c(=O)cc(N4CCNCC4)nc3s2)c1 | inactive | inactive | – | –
11 | O=S1(=O)N=C(Oc2cccc(Br)c2)c2ccccc21 | inactive | inactive | – | –
12 | Cc1noc(C)c1C(=O)N1CCC2(CCCN(C(c3ccccc3)c3ccccc3)C2)CC1 | inactive | inactive | – | –
13 | O=C(Nc1ccc(-c2cccnc2)nc1)c1cccs1 | inactive | inactive | – | –
14 | Cc1cccc(CNc2ncnc3ccc(-c4ccc5c(c4)OCO5)cc23)c1 | inactive | inactive | – | –
15 | CNc1oc(-c2ccc(-c3ccccc3)cc2)nc1C#N | inactive | inactive | – | –
16 | Cc1nc(C)c(-c2ccc3ncnc(N(C)Cc4sccc4C)c3c2)s1 | inactive | inactive | – | –
17 | COc1ccc2cc3cc(C(=O)Nc4ccc(F)cc4)sc3nc2c1 | inactive | inactive | – | –
18 | Cc1cc(C)n2ncc(C(=O)Nc3cc(Cl)cc(Cl)c3)c2n1 | inactive | inactive | – | –

Row | SMILES | Potency [1] | Potency [2] | activity change, negative = inhibition [1] | activity change, negative = inhibition [2]
19 | Cc1noc(-c2sc3c(c2-c2nc4ccccc4s2)CCNC3)n1 | inactive | inactive | – | –
20 | O=C1CCCC2=C1C(c1ccncc1Cl)N=C(Nc1nc3ccccc3o1)N2 (configuration not stated) | inactive | inactive | – | –
21 | Cc1nc(N2CCOCC2)c2nc(-c3ccccc3)n(CC3CCN(C)CC3)c2n1 | inactive | inactive | – | –
22 | Cc1cc2c(s1)c1cnn(Cc3cccc(C)c3F)c(=O)c1n2C | inactive | inactive | – | –
23 | O=[S+]([O-])(Nc1ccccc1)c1ccc(NCc2cccc(C(F)(F)F)c2F)cc1 | inactive | inactive | – | –
24 | Cc1cn([C@H]2C[C@H](N[S+](=O)([O-])Cc3ccccc3)[C@@H](CO)O2)c(=O)[nH]c1=O | inactive | inactive | – | –
25 | Cc1csc(CNc2ncnc3ccc(-c4ccccc4Cl)cc23)c1 | inactive | inactive | – | –
26 | COc1cccc(C2c3c(ncn(-c4cccc(Cl)c4)c3=N)Oc3ccc4ccccc4c32)c1 (configuration not stated) | inactive | inactive | – | –
27 | CC(C)c1nc(Nc2nc3ccccc3o2)nc2c1CCCC2 | inactive | inactive | – | –
28 | O=C(OCC#CCSc1nnc(-c2cccc3ccccc23)o1)c1ccsc1 | inactive | inactive | – | –
29 | CC(C)c1ccccc1SC1=NS(=O)(=O)c2ccccc21 | inactive | inactive | – | –
30 | Cc1csc(CNc2ncnc3ccc(-c4ccc(C(=O)O)o4)cc23)n1 | inactive | inactive | – | –
31 | O=C(O)CCc1cc(F)c(S(=O)(=O)N2CCN(S(=O)(=O)c3ccc4c(c3)OCCO4)CC2)cc1F | inactive | inactive | – | –
32 | Cn1nnnc1Sc1ncnc2scc(-c3ccccc3F)c12 | inactive | inactive | – | –
33 | C[C@@H]1O[C@@H](O[C@H]2[C@@H](OC(=O)[C@]34CCC(C)(C)CC3C3=CCC5[C@@]6(C)C[C@H](O)[C@H](O[C@@H]7O[C@H](CO)[C@@H](O)[C@H](O)[C@H]7O[C@@H]7OC[C@@H](O)[C@H](O)[C@H]7O)[C@@](C)(C(=O)O)C6CC[C@@]5(C)[C@]3(C)CC4)OC[C@H](O)[C@@H]2O)[C@H](O)[C@H](O)[C@H]1O[C@@H]1OC[C@@H](O)[C@H](O)[C@H]1O (some centres not stated) | – | – | 6.76% [at 11.2 µM] | 0.185% [at 11.2 µM]
34 | CC(C)(C)OC(=O)NCC(=O)NNC(=O)c1cc2ccccc2[nH]1 | inactive | inactive | – | –
35 | COc1ccc(Nc2nc(C#N)nc(NC3CCCC3)n2)cc1 | inactive | inactive | – | –
36 | CCCn1c(-c2ccc(F)cc2)nc2c(NCCCN(CCO)CCO)nc(C)nc21 | inactive | inactive | – | –
